Reference: publication PMC5540273 (PLoS ONE, 2017)

Tested on: ROCK1
Details: concentration: 1 μM, replicates: in singlicate; n = 1
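Note: KINOMEscan kinase panel screen.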

Structure (SMILES) | %Inh [%]
COCCOCCOc1cc2ncc3c4ccc(C#N)cc4[nH]c3c2cc1OC | 96.9
CCn1c(-c2nonc2N)nc2c(C#CC(C)(C)O)ncc(OCCCCN)c21.O=C(O)C(F)(F)F.O=C(O)C(F)(F)F [GSK507274] | 97.2
Cn1cc(-c2[nH]c3cc(NC(=O)[C@H](N)C4CCCCC4)cc4c3c2C=NNC4=O)cn1 | 85
COc1cc(Nc2ncc3c(C)nc(-c4cc5ccccc5[nH]4)n3n2)cc(OC)c1OC [GW869516] | 0
COc1ccc(Nc2nccc(NCCNC(=O)c3cc4ccccc4s3)n2)cc1 [GSK1379896] | 13
Cl.Cl.NCC(C(=O)Nc1cc(Br)c(-c2ccnc3[nH]ccc23)s1)c1ccccc1 (stereo not drawn) [GSK1269851] | 99.1
Cc1ccc(C)c(NC(=O)NC2CCN(c3ccnc(Nc4ccc(F)cc4)n3)C2)c1 (stereo not drawn) [GSK1379720] | 0
CN1CCN(CCCNc2nccc(-c3c(-c4ccc(F)cc4)nn4cc(C(F)(F)F)ccc34)n2)CC1 [GW621581] | 0
O=C(Nc1cccc(-c2nn3ccccc3c2-c2ccnc(Nc3cccc(F)c3)n2)c1)c1c(F)ccc(F)c1Cl [GSK357952] | 3
Nc1ncc(-c2cccnc2)c2scc(-c3ccc4c(c3)CCN4C(=O)Cc3ccccc3)c12 [GSK683281] | 0
Cc1cccc(Nc2nc(N[C@H]3CCNC3)ncc2C(N)=O)c1.Cl [GSK2197149] | 67
Cc1ccc(C(=O)N2CC[C@@H](O)C2)cc1-n1c(C)cc(OCc2ccc(F)cc2F)c(Br)c1=O | 0
